The structures appear in SMILES notation. Active and inactive are the calls of the source.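 The calls were made as follows: active = calcium activation more than 3 SD above the typical response in the agonist read; inactive = the rest.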

Thyrotropin-releasing hormone receptor (Homo sapiens), sequence (P34981 whole entry, looked up): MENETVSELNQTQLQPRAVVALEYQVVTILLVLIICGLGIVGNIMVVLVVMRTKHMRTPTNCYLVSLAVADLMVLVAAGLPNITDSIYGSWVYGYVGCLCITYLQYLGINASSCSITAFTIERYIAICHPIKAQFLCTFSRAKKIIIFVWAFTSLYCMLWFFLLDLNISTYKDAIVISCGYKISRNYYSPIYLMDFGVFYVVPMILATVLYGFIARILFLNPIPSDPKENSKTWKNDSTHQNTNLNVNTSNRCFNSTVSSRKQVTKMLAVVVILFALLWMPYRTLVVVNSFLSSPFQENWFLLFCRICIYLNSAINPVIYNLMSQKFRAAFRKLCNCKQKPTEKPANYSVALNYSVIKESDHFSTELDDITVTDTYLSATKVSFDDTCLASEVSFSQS

The target of this assay is Thyrotropin-releasing hormone receptor (Homo sapiens) (UniProt P34981). The assay is described as follows: qHTS for Small Molecule Agonists and Allosteric Enhancers of Human TRH Receptor: Validation Screen for Agonists (AID 493127).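 Also: intracellular calcium rise by fluo-8 fluorescence before TRH EC20 addition; 0% is about no effect.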 Particulars: TRH receptor agonist cell assay; at 2 µM; hits give high values. An excerpt:
NIH Chemical Genomics Center [NCGC]
NIH Molecular Libraries Probe Centers Network [MLPCN]
Assay Submitter (PI): Marvin Gershengorn
This project aims to identify small drug-like molecules that activate (agonists) the thyrotropin releasing hormone (TRH) receptor (TRHR) or enhance its TRH-stimulated activity (allosteric enhancers). TRHR, a drug-accessible cell surface receptor expressed in specific brain regions, and its ligand TRH have been implicated in several central nervous system disorders, including depression and anxiety. Small molecule TRHR agonists or allosteric enhancers that are metabolically stable and able to cross the blood-brain barrier might serve as probes to elucidate the roles of brain TRH receptors in animal models, and might be valuable as lead compounds for the development of drugs to treat patients with central nervous system disorders.
Upon TRHR-Gq activation in TRHR cells, intracellular calcium is released from stores in the endoplasmic reticulum. […] This validation screen measures compound-induced activation of calcium release.
For the HTS assay freshly prepared cells are plated at a density of 2000/well in 3 ul of complete DMEM medium containing 10% serum in 1536-well plates and cultured over night at 37 C in a humidified incubator with 5% CO2. The next day, 2 ul of a no wash calcium dye (ABD Bioquest) was added to the cells and plates were incubated at room temperature for 1 hour. For the assay, assay plates were loaded into the FDSS kinetic plate reader. A 10 cycle (1 second/cycle) baseline measurement is taken and then the FDSS online 1536 pintool delivers 23 nl of compound library (as well as TRH controls) to the plate. The plate is measured for kinetically at 1 cycle/sec for 180 seconds and is considered to be the agonist portion of the assay (eg, compounds which activate a positive calcium response during this portion are flagged as potential agonists). Following the 180 second read, 1 ul of either an EC20 (positive modulation assay) is delivered by an onboard pipette head. Measurements are taken kinetically for an additional 180 seconds.
TRHR FDSS Screening Protocol
1. Reagent, 3 uL 2000 cells/well 1536 TC treated Black plate in media containing 10% FCS
2. Time, 18 hours, 33.5C 5% CO2 (cells grown at 37C)
3. Reagent, 2 uL ABD fluo-8 Ca dye
4. Time, 30 min-1.5hrs hours, Room temp (6 plates/batch)
5. Detector, EX 480/EM 530C, FDSS 10 cycles baseline (1sec/cycle)
6. Compound, 23 nL of stock solution from library
7. Detector, EX 480/EM 530C, FDSS 230 cycles (1sec/cycle) Agonist mode
8. Compound, 1 ul EC20 of TRH made up in HEPES HBSS, 10 nM final
9. Detector, EX 480/EM 530C, FDSS 100 cycles (1sec/cycle) Potentiator mode
For orientation: Quantitative high-throughput screening tests each substance at several concentrations.
As to `Oc1ccc2c3c1O[C@H]1[C@@H](O)CC[C@@]4(O)C(C2)N(CC2CCC2)CCC314` (stereo not given in full), the activation was 1.31% (inactive).

On to `COc1ccc2c(c1O)-c1cccc3c1C(C2)N(C)CC3` (stereo not given), for which the activation was 1.19% (inactive).

As for `CCCN1CCC[C@@H]2Cc3n[nH]cc3C[C@H]21`, the activation was 1.12% (inactive).

On to `NC(Cn1ccc(=O)[nH]c1=O)C(=O)O` (stereo not given), for which the activation was 0.375% (inactive).

As for `C[C@@H]1O[C@@H](O[C@H]2C[C@@H](O)[C@]3(CO)[C@H]4[C@H](O)C[C@]5(C)[C@@H]([C@@H]6COC(=O)C6)CC[C@]5(O)[C@@H]4CC[C@]3(O)C2)[C@H](O)[C@H](O)[C@H]1O`, the activation is 1.38% (inactive).

As for `CCCC[N+]1(C)C2CC(OC(=O)C(CO)c3ccccc3)CC1C1OC12` (stereo not given), the activation was -0.438% (inactive).

On to `NNCc1cccc(O)c1`, for which the activation is 0.875% (inactive).

`C/C=C(/C)C(=O)O[C@H]1C(C)=C2C([C@@H]1OC(=O)CCCCCCC)[C@@](C)(OC(C)=O)C[C@@H](OC(=O)CCC)[C@@]1(O)[C@H]2OC(=O)[C@@]1(C)O` (stereo not given in full): the activation is 37.9% (active).

Turning to `C[C@H]1C2Cc3ccc(O)cc3[C@]1(C)CCN2CC1CC1`, the activation was 1.81% (inactive).

With `C[C@]12CC[C@H](OS(=O)(=O)O)CC1=CCC1C2CC[C@]2(C)C(=O)CC[C@@H]12` (stereo not given in full), the activation is 0.688% (inactive).

Turning to `O=C(O)C1C2CCC(O2)C1C(=O)O` (stereo not given), the activation was 1.38% (inactive).

For the compound `CCCN(CCC)[C@@H]1CCc2c(F)ccc(O)c2C1`, the activation is -2.75% (inactive).

For `CC[C@@H](CO)NC(=O)[C@H]1C=C2c3cccc4c3c(cn4C)C[C@H]2N(C)C1`, the activation is -2.81% (inactive).

On to `C=CCN1CCc2cccc3c2C1Cc1ccc(O)c(O)c1-3` (stereo not given), for which the activation was -2.75% (inactive).

For `CC(C)[C@@]1(NC(=O)[C@@H]2C[C@@H]3c4cccc5[nH]cc(c45)C[C@H]3N(C)C2)O[C@@]2(O)C3CCCN3C(=O)[C@H](Cc3ccccc3)N2C1=O` (stereo not given in full), the activation is 0.125% (inactive).

For the compound `C[C@]12CC[C@H]3[C@@H](CCC4C[C@H](O)CC[C@@]43C)[C@@H]1CC[C@@H]2O` (stereo not given in full), the activation was 1.31% (inactive).

Take `Nc1ncnc2c1ncn2[C@@H]1O[C@H](COP(=O)(O)CP(=O)(O)OP(=O)(O)O)[C@H](O)[C@H]1O`: the activation is 1.25% (inactive).

Regarding `Oc1cc2c(cc1O)[C@H]1c3ccccc3CNC1CC2` (stereo not given in full), the activation was 0.812% (inactive).

Consider `CC1Cc2cc3c(cc2C(c2ccc(N)cc2)=NN1)OCO3` (stereo not given), for which the activation is 0.188% (inactive).

Turning to `CCCN1CCc2cc(O)cc3c2C1Cc1ccc(O)c(O)c1-3` (stereo not given), the activation is 0.375% (inactive).

Regarding `COc1cc(C=C(C#N)C#N)cc(O)c1O`, the activation is 2.88% (inactive).

In the case of `CCCN1CCCC(c2cccc(O)c2)C1` (stereo not given), the activation was -4.62% (inactive).

`C#CCN(C)C(C)Cc1ccccc1` (stereo not given): the activation was -5.25% (inactive).

`NCC#Cc1ccccc1`: the activation was 1.69% (inactive).

Consider `N#CC(=Cc1ccc(O)c(O)c1)C(N)=S`, for which the activation is 3.19% (inactive).

As to `CCNC(=O)[C@H]1O[C@@H](n2cnc3c(N)ncnc32)[C@H](O)[C@H]1O`, the activation is 0% (inactive).

As for `CCCCN1C2CCC1CC(OC(c1ccc(F)cc1)c1ccc(F)cc1)C2` (stereo not given), the activation was 8.5% (inactive).

On to `CN1C[C@@H](CS(=O)(=O)N(C)C)C[C@@H]2c3cccc4c3c(cn4C)C[C@H]21`, for which the activation was 1.44% (inactive).

As to `CCN1C[C@]2(C)CC[C@H](O)[C@@]34[C@@H]5C[C@@H]6[C@@H](OC)C[C@@](O)(C5[C@H]6O)[C@@H](C[C@@H]23)[C@@H]14`, the activation was 0.875% (inactive).

As for `CC(C)(O)C1C2OC(=O)C1[C@]1(O)C[C@H]3O[C@]34C(=O)O[C@H]2[C@]14C` (stereo not given in full) (tested in a mixture with another compound), the activation is 0.625% (inactive).

With `CCc1c(C(=O)OC)ncc2[nH]c3cc(OC)c(OC)cc3c12`, the activation is 0.312% (inactive).

In the case of `C[C@H]1OC[C@@H](C[N+](C)(C)C)O1`, the activation was 24.3% (inactive).

Consider `COc1ccc2c3c1O[C@H]1C(=O)CC[C@@]4(O)C(C2)N(CC2CC2)CCC314` (stereo not given in full), for which the activation is 2.19% (inactive).

Take `O=C(OC1CCN(CCCl)CC1)C(c1ccccc1)c1ccccc1`: the activation was -9.25% (inactive).

For `CCCN1CCC[C@@H](c2cccc(C#N)c2)C1`, the activation was 1.31% (inactive).

With `CCC(CO)NC(=O)[C@@H]1C=C2c3cccc4[nH]cc(c34)C[C@H]2N(C)C1` (stereo not given in full), the activation is -2.81% (inactive).

As to `CCCN(CCC)C(=O)Cc1c(-c2ccc(Cl)cc2)nc2c(Cl)cc(Cl)cn12`, the activation was -11.1% (inactive).

On to `C=CCN1CC[C@@]2(C)c3cc(O)ccc3CC1[C@@H]2C`, for which the activation is 1.19% (inactive).

Regarding `COc1cc(C[C@@H](C)N)c(OC)cc1I`, the activation is 0.562% (inactive).

Take `CCN(CC)C(=O)N[C@@H]1C[C@@H]2c3cccc4[nH]cc(c34)C[C@H]2N(C)C1`: the activation is -2.62% (inactive).

Values taken from PubChem BioAssay (NCATS).
